Common to all, as to test: NCI-60 one-dose screen, 48 h (100 = growth as untreated, 0 = no growth, -100 = all killed)
Holding throughout (details): 10 µM unless noted

Assay [1] relates to RPMI-8226 leukemia.
In assay [2] the test system is OVCAR-8 ovarian.
Assay [3] has as its system OVCAR-5 ovarian.
Assay [4] has as its system OVCAR-4 ovarian.
Assay [5] relates to SK-OV-3 ovarian.
Assay [6] concerns IGROV1 ovarian.
Assay [7] deals with OVCAR-3 ovarian.
Assay [8] relates to HS 578T breast.
Assay [9] relates to NCI/ADR-RES ovarian.
Assay [10] relates to T-47D breast.
The test system of assay [11] is MDA-MB-435 melanoma.
The test system of assay [12] is SW-620 colon.
The test system of assay [13] is MCF7 breast.
The subject of assay [14] is HCT-116 colon.
The test system of assay [15] is HCC-2998 colon.
Assay [16] concerns KM12 colon.
Assay [17] relates to MDA-MB-468 breast.
The subject of assay [18] is BT-549 breast.

Growth data for ten molecules are collected here from PubChem BioAssay (NCI).

The panel holds about 83,000 compounds, 20% with a hit somewhere; the sample as a whole holds those more often.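 For each line, cells grew in 96-well plates with the test compound present at a single concentration for 48 hours.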 A number with no mark means an inactive call. The source made the active and inactive calls. How the source made its calls: active means growth percent below 10; inactive means the rest.

Take `O=C(NNc1nc2cc(C(F)(F)F)ccc2n2cccc12)c1cnccn1`: the growth was 1.97% (active) in [1]; -77.2% (active) in assay [2]; -59.2% (active) in assay [3]; -43.9% (active) in assay [4]; -88.2% (active) in assay [5]; -16.3% (active) in assay [6]. Also, the growth in [7] was -47.7% (active); in assay [8], 16.3%; in assay [9], -12% (active); in assay [10], -74% (active); in assay [11], -56.1% (active); in assay [12] it was -26.4% (active). In addition, the growth in assay [13] was -62.4% (active); in [14], -94.6% (active); in assay [15], -72.2% (active); in assay [16] it was -55% (active); in assay [17] it was -47.7% (active).

For the molecule `COc1ccc(C(=O)/C=C/c2cc3c(cc2Br)OCO3)cc1S(N)(=O)=O`, the growth was -13.6% (active) in assay [1]; -21% (active) in assay [2]; -7.93% (active) in assay [3]; 28% in assay [4]; 69% in [5]; 3.7% (active) in assay [6]. Also, the growth was -57.5% (active) in [7]; 30.3% in assay [8]; 13.8% in assay [9]; -34.1% (active) in assay [10]; 5.61% (active) in assay [11]; -42.7% (active) in assay [12]. In addition, the growth in assay [13] is -1.63% (active); in [15], -53.8% (active); in [16], -57.9% (active); in assay [17], 23.8%.

Take `COc1cc(OC)cc(-c2cc3ccc(N(C)C)cc3c(=O)[nH]2)c1`: the growth in [1] is 29.2%; in [2] it was 5.26% (active); in assay [3], 45.5%; in assay [4], 72.6%; in assay [5], 40.2%; in [6], 29.3%. In addition, the growth in assay [7] is 4% (active); in assay [8], 47.3%; in assay [10], 82%; in [11], 5.03% (active); in assay [12] it was 33.8%; in [13] it was 22.5%. For the same molecule, the growth in [14] was 8.72% (active); in assay [15] it was 40.7%; in [16] it was 16.7%.

For the molecule `CN1CCN(c2ccc(C(=O)/C=C/c3ccc(Br)cc3)cc2)CC1`, the growth was -0.714% (active) in [1]; 2.63% (active) in assay [2]; 39.5% in assay [3]; 61% in [4]; 15.8% in assay [5]; 39.4% in assay [6]. The growth in [7] was 17.7%; in assay [8], 89.6%; in assay [9] it was 45.1%; in assay [11], 22.5%; in assay [12] it was 19.4%; in assay [13], 6.72% (active). Besides, the growth is 7.41% (active) in assay [14], 14.7% in assay [15] and 10.6% in assay [16].

Consider `O=C(/C=C/c1ccc(O)c(O)c1)NC1CCOC1O` (configuration not stated), for which the growth in [1] is 97.4%; in assay [2], 95.7%; in [4] it was 108%; in assay [5], 94.8%; in assay [6], 111%; in assay [7], 103%. For the same molecule, the growth in [8] was 89.1%; in assay [9], 105%; in assay [10], 92.8%; in assay [18], 108%; in assay [11] it was 101%; in [12] it was 109%. For the same molecule, the growth is 90.7% in [13]; 103% in assay [14]; 99.2% in assay [15]; 102% in assay [16]; 109% in assay [17].

On to `C/C(=N\Nc1ccc(S(N)(=O)=O)cc1)c1ccc(N=Nc2c(Nc3ccccc3)[nH][nH]c2=O)cc1`, for which the growth in [1] is 3.47% (active); in assay [2], -20.2% (active); in [3], 58.3%; in assay [4], 42.6%; in [5], -15.5% (active); in [6], 43.3%. Further, the growth was -2.25% (active) in assay [7]; 21.5% in assay [8]; 89.6% in [9]; -30.8% (active) in assay [10]; -13.6% (active) in [11]; 18.1% in assay [12]. Further, the growth in assay [13] is -31.2% (active); in assay [14], 0.299% (active); in assay [15] it was -24.6% (active); in assay [16], 3.69% (active); in [17] it was -35.6% (active).

Regarding `COc1cc2c(c(OC)c1OC)C(=O)CC(c1cccc(NC(=O)c3cccc(NC(=O)[C@H](C)NC(=O)OC(C)(C)C)c3)c1)O2` (some centres not stated), the growth was 28.2% in assay [2]; 123% in assay [3]; 51.8% in assay [4]; 91.9% in [5]; 65.3% in assay [6]; 52.9% in [7]. Moreover, the growth is 73.6% in assay [8]; 80% in [9]; 19.8% in assay [10]; 36.9% in [18]; 65.6% in assay [11]; 86.9% in assay [12]. Besides, the growth in assay [13] is 39.3%; in assay [14], 41.2%; in [15] it was 105%; in [16], 41.2%; in assay [17], 58.1%.

Turning to `O=C(Nc1ccc(C(F)(F)F)cc1)Nc1ccc2oc(=O)ccc2c1`, the growth was -20.4% (active) in [1]; 15.7% in assay [2]; 39.5% in assay [3]; 41.7% in assay [4]; 16% in assay [5]; 33% in assay [6]. In addition, the growth is 26.7% in assay [7]; 49.7% in [8]; 12.4% in assay [9]; 24.1% in [11]; 31.2% in assay [12]; 2.63% (active) in [13]. The growth in assay [14] is 8.31% (active); in [15], 32.5%; in assay [16] it was 16%; in assay [17], 5% (active).

Consider `O=C(NNc1nc2cc(F)ccc2n2c(CN3CCCCC3)ccc12)c1cnccn1`, for which the growth in assay [1] is -2.84% (active); in assay [2], -84% (active); in assay [3], -69.5% (active); in assay [5], -63.7% (active); in assay [6], -3.63% (active); in assay [7], -45.9% (active). Besides, the growth in assay [8] is 23.7%; in assay [9], -31.5% (active); in assay [10], -61.5% (active); in [11], -46.3% (active); in [12], 2.86% (active); in assay [13] it was -55.9% (active). The growth in [15] was -65.2% (active); in assay [16], -29.8% (active); in [17], -62.8% (active).

As to `COc1ccc(C2=NN(c3ccccc3)C(c3ccc(OCc4ccccc4)c(OC)c3)C2)cc1OC` (configuration not stated), the growth in assay [1] is 120%; in assay [2], 92.6%; in assay [3], 102%; in assay [4], 113%; in assay [5] it was 98.1%; in [6], 102%. The growth in assay [7] was 109%; in assay [8] it was 94.1%; in assay [9], 109%; in assay [10], 89.4%; in assay [11] it was 105%; in assay [12], 101%. The growth is 84.8% in [13]; 85.9% in assay [14]; 117% in assay [15]; 91.8% in assay [16]; 105% in assay [17].
